From PubChem BioAssay (NCATS)
Results filed as inconclusive are left out. Active and inactive are the calls of the source. Calls follow the shape of the dose curve; as a rule, active = well fitted curve in the direction sought with a large enough effect; inconclusive = small, poorly fitted or top-dose-only effect, or another doubt; inactive = no such curve, though single readings can be large; an effect the other way counts as inactive or inconclusive.

Experiments:
NIH3T3 = test: qHTS assay to identify novel small-molecules to repurpose for Merkel cell carcinoma treatment (AID 1296009); details: MCC and control cell lines, CellTiter-Glo viability, 72 h; series mostly up to 44.8 µM; also: nearly all actives have a fitted effect of over 60% in size
In short: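 CellTiter-Glo luminescence after 72 hr compound exposure at 37 degree celsius gave cell viability. Libraries NPC and MIPE were run as 8- and 11-point dose responses; RLUs normalized to DMSO (negative) and no-cell (cytotoxicity) controls.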

C33A = test: Primary qHTS to identify gynecologic anti-cancer compounds using libraries of approved drugs and bioactive compounds (AID 1345084); details: Gynecologic cancer cell panel viability, ATPlite luminescence, 48 h; series mostly up to 57.5 µM; also: nearly all actives have a fitted effect of over 55% in size
In short: (§1)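 Cells, 1,000 per well, were allowed to settle for 16 h at 37 C before compound addition. Five concentrations were tested for 48 h, and viability was read by ATPlite luminescence after 15 min at room temperature.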

CAOV3 = test: as above; details: Gynecologic cancer cell panel viability, ATPlite luminescence, 48 h; series mostly up to 57.5 µM
In short: as §1

CASKI = test: as above; details: Gynecologic cancer cell panel viability, ATPlite luminescence, 48 h; series mostly up to 57.5 µM
In short: as §1

Es-2 = test: as above; details: Gynecologic cancer cell panel viability, ATPlite luminescence, 48 h; series mostly up to 57.5 µM
In short: as §1

HeLa = test: as above; details: Gynecologic cancer cell panel viability, ATPlite luminescence, 48 h; series mostly up to 57.5 µM
In short: as §1

Hek293T = test: as above; details: Gynecologic cancer cell panel viability, ATPlite luminescence, 48 h, control line for the selectivity index; series mostly up to 57.5 µM
In short: as §1

JEG-3 = test: as above; details: Gynecologic cancer cell panel viability, ATPlite luminescence, 48 h; series mostly up to 57.5 µM
In short: as §1

OV90 = test: as above; details: Gynecologic cancer cell panel viability, ATPlite luminescence, 48 h; series mostly up to 57.5 µM
In short: as §1

PA-1 = test: as above; details: Gynecologic cancer cell panel viability, ATPlite luminescence, 48 h; series mostly up to 57.5 µM
In short: as §1

SKOV3 = test: as above; details: Gynecologic cancer cell panel viability, ATPlite luminescence, 48 h; series mostly up to 57.5 µM
In short: as §1

Tov-21-G = test: as above; details: Gynecologic cancer cell panel viability, ATPlite luminescence, 48 h; series mostly up to 57.5 µM
In short: as §1

Tov112D = test: as above; details: Gynecologic cancer cell panel viability, ATPlite luminescence, 48 h; series mostly up to 57.5 µM
In short: as §1

Measured: Potency

C/C=C/C=C/C(=O)O[C@@H]1C=C2COC(=O)[C@]2(O)[C@@]2(C)CCCC(C)(C)[C@H]12
inactive: all assays above

C[C@@H]1CN(CC(=O)N2CC(C)(C)c3ncc(Cc4ccc(F)cc4)cc32)[C@@H](CN2CCOC[C@H]2C)CN1
inactive: NIH3T3

N[C@@H]1c2cccnc2[C@H](OC(=O)N2CCC(n3c(=O)[nH]c4ncccc43)CC2)CC[C@H]1c1cccc(F)c1F
inactive: all assays above

C=C(COC(=O)C(O)C(O)CN)C12OC1C1(C)C(=CC2=O)C(O)C(O)CC1C (stereo not given)
inactive: all assays above

CCOC(=O)N1CCC(N2CCC[C@@H](NC(=O)c3ccccc3C)C2)CC1
inactive: all assays above

C/C=C(\C)C(=O)OC1C=C(C)CC(OC(=O)c2ccc(O)cc2)C2C1(C)CCC2(O)C(C)C (stereo not given)
inactive: all assays above

O=C(c1ccccn1)N(Cc1cccs1)C1(C(=O)NC2CCCCC2)CCCCC1
inactive: all assays above

COC(=O)CC[C@@H](C)C1CCC2C3CCC4C[C@H](OC(C)=O)CCC4(C)C3C[C@H](O)C21C (stereo not given in full)
inactive: all assays above

CCOc1ccc(CCNC(=O)c2cc3sc(Cl)cc3n2C)cc1OCC
inactive: all assays above

CCCN1CCC=C(c2cc(-c3ccc(C)cc3)no2)C1
inactive: all assays above

C=C(C(=O)OC)[C@@H]1CC=C2C=CC(=O)[C@H](C)[C@@]2(C)C1
inactive: all assays above

O=C(N[C@H]1CCN(C(=O)c2cc(C(F)(F)F)cc(C(F)(F)F)c2)[C@H](Cc2ccc(Cl)cc2)C1)c1ccnc2ccccc12
inactive: all assays above

O=C(Nc1ccccc1C(=O)Nc1ccc(CCO)cc1)c1ccc([N+](=O)[O-])cc1
inactive: all assays above

COC(=O)N1CC2(CC2)C[C@H](C(=O)NO)[C@H]1C(=O)N1CCN(c2ccccc2)CC1
inactive: NIH3T3

Fc1ccc2c(CCNCc3cccc(OCC(F)(F)C(F)F)c3)c[nH]c2c1
inactive: all assays above

CC(=O)C1=C(O)C=C2Oc3c(C(C)=O)c(O)c(C)c(O)c3[C@]2(C)C1=O
inactive: all assays above

CC(=O)O[C@@H]1CC[C@@]2(C)C(CC[C@]3(C)C2[C@H](O)C=C2[C@H]4[C@@H](C)[C@H](C)CC[C@]4(C)CC[C@]23C)[C@@]1(C)C(=O)O (stereo not given in full)
inactive: all assays above

CC(=O)OCC(=O)[C@@]12O[C@@H]1C[C@H]1[C@@H]3CC=C4C[C@@H](O)CC[C@]4(C)[C@H]3CC[C@@]12C
inactive: all assays above
